# From PubChem BioAssay
# The other results are listed elsewhere or left out. Active and inactive are the calls of the source. Cut-off read from the data, not from the text of the source, unless noted: active = activity above about 50%; inactive = the rest.
# What was measured:
# [1] = HIF-2a driven luciferase blockers, single dose – luminescence, 786-0 RCC cells, confirmation (AID 651580;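 active = mean inhibition across four replicates of at least 40 percent at the single tested concentration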); details: HIF-2a luciferase reporter luminescence, overnight, at 18.8 µM, stronger effect = higher value
# [2] = HIF-1a luciferase reporter signal reduction – MiaPaCa-2 cells, single concentration, counter-screen for HIF-2a inhibitor project, confirmation (AID 651589;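 active = mean inhibition of the reporter signal across four replicates at the single tested dose of 50% or more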); details: MiaPaCa-2 HIF-1a luciferase reporter, desferoxamine, overnight; at 18.8 µM; stronger effect = higher value
# [3] = NFkB reporter suppression in cystic fibrosis bronchial cells – cell-based, uHTS hits, panel, cytotoxicity readout, dose response (AID 624344); details: CF bronchial epithelial cells, PAF-induced NFkB reporter inhibition, with PAF, run 1; at 79 µM (top of the series) unless noted
# [4] = as above; details: CF bronchial epithelial cells, PAF-induced NFkB reporter inhibition, with PAF, run 2; at 79 µM (top of the series) unless noted
# [5] = target: Tumor necrosis factor receptor superfamily member 10B (Homo sapiens) (UniProt O14763); assay: viability loss of caspase-8 NB7 cells with TRAIL – with/without TRAIL, luminescence panel, confirmation (AID 651596); details: NB7 neuroblastoma + caspase-8, TRAIL sensitization, NB7 Caspase-8, with TRAIL, mean of runs, at 10 µM, stronger effect = higher value
# [6] = as above; details: NB7 neuroblastoma + caspase-8, without TRAIL, NB7 Caspase-8, without TRAIL, mean of runs, at 10 µM
# Tumor necrosis factor receptor superfamily member 10B (Homo sapiens), sequence (O14763 whole entry, looked up): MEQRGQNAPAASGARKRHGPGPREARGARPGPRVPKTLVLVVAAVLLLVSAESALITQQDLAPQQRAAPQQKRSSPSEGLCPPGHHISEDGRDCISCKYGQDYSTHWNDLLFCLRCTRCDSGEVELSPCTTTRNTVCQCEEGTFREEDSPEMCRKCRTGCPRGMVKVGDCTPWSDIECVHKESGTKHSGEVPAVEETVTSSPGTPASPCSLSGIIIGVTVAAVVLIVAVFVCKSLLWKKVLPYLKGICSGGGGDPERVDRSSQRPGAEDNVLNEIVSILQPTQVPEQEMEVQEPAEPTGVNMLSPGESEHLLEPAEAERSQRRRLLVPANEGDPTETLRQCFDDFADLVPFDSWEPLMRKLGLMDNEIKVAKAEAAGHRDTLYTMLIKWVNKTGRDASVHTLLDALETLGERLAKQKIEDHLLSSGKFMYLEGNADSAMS
smiles,measurement,setting,value
COc1cc2c(cc1O)C(SC)=NC(C)(C)C2,inhibition,[1],2.51% (inactive)
same,inhibition,[2],66.5% (active)
CCC(C)(C)c1ccc(Oc2ccc(NC(=O)COC(=O)C3=COCCO3)cc2)cc1,inhibition,[1],97.8% (active)
same,inhibition,[2],92.9% (active)
COC(=O)CCNc1ccc2c(c1)OCCO2,inhibition,[1],50.7% (active)
same,inhibition,[2],56.6% (active)
Clc1ccc(Cn2ncc3c(N4CCN(c5ccccc5)CC4)ncnc32)cc1,inhibition,[3],109%
same,inhibition,[4],94.9%
same,activity,[5],69.5%
same,activity,[6],66.8%
CCCSC(=S)NC1CCS(=O)(=O)C1 (stereo not drawn),inhibition,[1],14.6% (inactive)
same,inhibition,[2],68.5% (active)
COc1cc(NC(=O)Cn2ncc(Cl)c(Cl)c2=O)c(C)cc1[N+](=O)[O-],inhibition,[3],97.1%
same,inhibition,[4],91.1%
same,activity,[5],99.2%
same,activity,[6],99.3%
O=C(NCCC1=CCCCC1)c1coc(=O)c(Br)c1,inhibition,[3],79.7%
same,inhibition,[4],74.3%
same,activity,[5],76.4%
same,activity,[6],22.7%
CCOC(=O)C1=C(CC)Nc2ccccc2N=C1NC(=O)Nc1ccc(Cl)c(Cl)c1,inhibition,[3],113%
same,inhibition,[4],103%
same,activity,[5],63.9%
same,activity,[6],64.3%
COc1ccc(-c2cc(-c3nc4ccccn4c3NCc3ccccc3)ccc2OC)cc1,inhibition,[3],105%
same,inhibition,[4],96.6%
same,activity,[5],93.2%
same,activity,[6],88.6%
Cc1coc2c(O)cc3c(c12)OC1(N2CCCCC2)C(=O)NCCCC31 (stereo not drawn),inhibition,[1],1.41% (inactive)
same,inhibition,[2],107% (active)
N#C/C(=C/c1cccc([N+](=O)[O-])c1)c1nnc2n1CCCCC2,inhibition,[1],23.5% (inactive)
same,inhibition,[2],11.7% (inactive)
COc1ccc(-c2oc3ncnc(NCCCO)c3c2-c2ccc(OC)cc2)cc1,inhibition,[1],37.9% (inactive)
same,inhibition,[2],82.4% (active)
O=S(=O)([N-]c1nc2ccccc2nc1-[n+]1ccc(Cc2ccccc2)cc1)c1ccc(Br)s1,inhibition,[1],-48.2% (inactive)
same,inhibition,[2],79.1% (active)
Cc1[nH]cnc1C(=O)N/N=C/c1c(Cl)cccc1Cl,activity,[5],58.7%
same,activity,[6],57.6%
Cc1ccc(-c2noc(CNC(=O)c3ccoc3C)n2)cc1,inhibition,[1],0.91% (inactive)
same,inhibition,[2],-16.7% (inactive)
O=C(NC(=S)Nc1nc2ccccc2s1)c1ccco1,activity,[5],77.7%
same,activity,[6],64.4%
COc1ccc(CC(N)c2csc(NC(=O)Nc3ccc(C(C)C)cc3)n2)cc1 (stereo not drawn),inhibition,[1],3.55% (inactive)
same,inhibition,[2],101% (active)
same,activity,[5],82.5%
same,activity,[6],97.2%
C/C(=N\Nc1nc2ccccc2[nH]1)c1ccccn1,activity,[5],51.5%
same,activity,[6],68.5%
O=C(CN1CCN(C2CCS(=O)(=O)C2)CC1)N1N=C(c2ccc(Cl)cc2)CC1c1ccco1 (stereo not drawn),inhibition,[1],-11% (inactive)
same,inhibition,[2],74.8% (active)
Cc1cccc(C(=O)Nc2ccc(CC(=O)O)cc2)c1,inhibition,[1],53% (active)
same,inhibition,[2],44.8% (inactive)
CN(C)CCNC(=O)c1cccc(-c2cnc3c(NC=O)cc(-c4cccc(C(F)(F)F)c4)cn23)c1,inhibition,[1],8.84% (inactive)
same,inhibition,[2],106% (active)
same,activity,[5],46.6%
same,activity,[6],90.8%
O=[N+]([O-])c1ccc(-[n+]2ccc3ccccc3c2)c([N+](=O)[O-])c1,activity,[5],93.3%
same,activity,[6],98.8%
O=C(CCl)N(Cc1cccc([N+](=O)[O-])c1)c1cccc(Cl)c1,inhibition,[1],62.8% (active)
same,inhibition,[2],107% (active)
same,activity,[5],99.1%
same,activity,[6],99.6%
Cc1nn(-c2ccccc2)c(Cl)c1/C=N/NC(=O)c1ccn[nH]1,activity,[5],79.8%
same,activity,[6],71.3%
O=C(Nc1ccccc1)c1nnsc1S(=O)(=O)c1ccc(Cl)cc1,inhibition,[1],47.1% (active)
same,inhibition,[2],-5.15% (inactive)
COc1ccc(-c2ccc3c(c2)S(=O)(=O)c2cccc(C(=O)NCCOc4ccccc4Cl)c2C3=O)cc1OC,activity,[5],91.2%
same,activity,[6],77.8%
O=C(COc1ccc(Cl)cc1Cl)Nc1ccccc1F,activity,[5],54.9%
same,activity,[6],40.5%
NC(Cc1ccc(C(F)(F)F)cc1)c1csc(Nc2nncc3ccccc23)n1 (stereo not drawn),activity,[5],38.8%
same,activity,[6],89.1%
CCN(CC)CCCC(C)n1c2nc(=O)[nH]c(=O)c-2nc2cc(Cl)ccc21 (stereo not drawn),inhibition,[1],97.9% (active)
same,inhibition,[2],50% (inactive)
O=Cc1s/c(=N\S(=O)(=O)c2ccccc2)n(CCCCl)c1Cl,activity,[5],94.2%
same,activity,[6],88.6%
CCOc1ccc(CN(C)C(=O)[C@H](Cc2ccccc2)NC(=O)OCc2ccccc2)cc1OC,activity,[5],-12.3%
same,activity,[6],1.82%
COc1cccc2c(C)c(C(=O)O)[nH]c12,inhibition,[1],35.5% (inactive)
same,inhibition,[2],37.3% (inactive)
CC(/C=N/NC(=O)c1cccs1)=C\c1ccccc1,activity,[5],61.9%
Cc1cc(Cl)c(S(=O)(=O)Nc2ccc3c(c2)OCCO3)cc1OCC(N)=O,inhibition,[1],46.5% (active)
same,inhibition,[2],52.6% (active)
NC(N)=Nc1nc(-c2ccccc2)c2cc(Cl)ccc2n1,inhibition,[1],17.8% (inactive)
same,inhibition,[2],107% (active)
Cc1cc(-c2n[nH]c(=S)n2/N=C/C(Br)=C/c2ccccc2)n[nH]1,inhibition,[1],22.8% (inactive)
same,inhibition,[2],105% (active)
COc1cc2c3nnc(-c4ccc(F)cc4)c-3cn(Cc3ccccc3)c2cc1OC,activity,[5],40.5%
same,activity,[6],57.5%
Nc1nc(N)c2c(ccc3nccc32)[nH]1,activity,[5],73.3%
same,activity,[6],78.7%
Cc1cccc(Nc2nc(N)nc(CCl)n2)c1,activity,[5],97.7%
same,activity,[6],96.8%
